Source: PubChem BioAssay (National Center for Advancing Translational Sciences (NCATS))
Rows were chosen to be rich in hits. Some 17% of all compounds tested hit in one or more screens of this group.
TGFb inhibitor: blocks TGF-b signaling. Potency, µM (top dose mostly 46.1 µM), actives largely listed as inhibitors. actives 1.2% (n = 410,000). HepG2 CAGA-GFP TGF-b/SMAD3 reporter, GFP fluorescence, 18 h; TGF-beta stimulated, 500 pg/mL final. AID 588855; further: nearly all actives have a fitted effect of over 65% in size
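Using HEPG2 CAGA-GFP reporter cells at 1000 cells/well, we pinned test compounds, stimulated with recombinant TGF-beta (500 pg/mL final) and measured total well GFP after 18 h.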
HepG2 tox: counter-screen for TGF-b inhibitors: cytotoxicity in HepG2 cells. actives 0.76% (n = 410,000). HepG2 CAGA-GFP viability, ATP luminescence, 18 h. Potency, µM (titrated, usually from 46.1 µM), hits mostly cytotoxic
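HepG2 CAGA-GFP cells (1000/well, DMEM with 1% FBS) received compound, then TGF-beta at 500 pg/mL final, and were incubated 18 hours at 37 degrees C. Viability was read by CellTiter-Glo luminescence. Media-only wells were set as complete cell-killing and DMSO as no toxicity.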
ATXN2 expr inh: inhibitors of ATXN2 expression. HEK-293 ATXN2-luciferase reporter, luminescence, 24 h. Potency, µM (series often up to 57 µM), usual class: inhibitors. actives 0.72% (n = 360,000). AID 1745845; further: nearly all actives have a fitted effect of over 55% in size
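ATXN2-luciferase reporter cells (luciferase flanked by upstream and downstream ATXN2 gene portions) were treated 24 h at 37 °C with compounds at up to 57 uM. SteadyGlo luminescence gave expression; GF-AFC fluorescence gave viability.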
TDP1 cell noCPT: qHTS for Inhibitors of human tyrosyl-DNA phosphodiesterase 1 (TDP1): qHTS in cells in absence of CPT | DT40 Tdp1-/- hTDP1 cells, no CPT, ATP luminescence, 48 h | Potency, µM (titrated, usually from 46.2 µM), most hits filed as inhibitors | actives 15% (n = 420,000) | AID 686978, 2013; further: nearly all actives have a fitted effect of over 55% in size
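Luminescent ATP content (CellTiter-Glo) served as the growth readout. Knockout chicken DT40 cells expressing human TDP1 were exposed to compounds without camptothecin for a minimum 48 hr at 37 °C.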
DT40 TDP1 CPT: growth inhibition of DT40 Tdp1-/-;hTDP1 cells with camptothecin (screen for TDP1 inhibitors) | chicken DT40 Tdp1-/-;hTDP1 cells + 20 nM CPT, ATP luminescence, 48 h | Potency, µM (series often up to 46.2 µM), usual class: inhibitors | actives 12% (n = 420,000) | AID 686979; further: nearly all actives have a fitted effect of over 55% in size
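Cell growth measured by CellTiter-Glo luminescence after a minimum 48 h, 37 C compound exposure with 20 nM CPT in Tdp1-knockout DT40 cells stably expressing hTDP1, seeded 400/well; qHTS titration format.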
ATXN viability: reduces viability in counter-screen for ATXN expression inhibitors | S2 cells (HEK-293 line with an ATXN2-luciferase reporter) viability, CellTiter-Fluor protease fluorescence, 24 h | Potency, µM (doses to about 56.7 µM), hits mostly cytotoxic | actives 0.49% (n = 400,000) | AID 651635; further: nearly all actives have a fitted effect of over 40% in size
Each line names hits and unclear results; the compound was inactive in the other large screens. The call rests on the fitted dose curve; in most records, active means well fitted curve in the direction sought with a large enough effect; inconclusive means small, poorly fitted or top-dose-only effect, or another doubt; inactive means no such curve, though single readings can be large; an effect the other way counts as inactive or inconclusive.

CCN(CC)C(=O)/C(=C/c1cn(S(=O)(=O)N(C)C)c2ccccc12)NC(=O)c1ccc(OC)cc1	TDP1 cell noCPT 21µM, DT40 TDP1 CPT inconclusive
Cn1cc([N+](=O)[O-])c(C(=O)Nc2cc(Oc3cccnc3)cc([N+](=O)[O-])c2)n1	TGFb inhibitor 13µM, TDP1 cell noCPT inconclusive, ATXN viability inconclusive
CCN1C(=O)[C@H]2[C@@H](c3ccc(-c4ccc(OC)cc4)cc3)N[C@@](CC(C)C)(C(=O)OC)[C@H]2C1=O	TDP1 cell noCPT 23µM, DT40 TDP1 CPT inconclusive
COc1ccc(N=C2S/C(=C\c3ccc(C)s3)C(=O)N2CC(C)C)cc1	none
COC(=O)[C@]1(Cc2ccccc2)N[C@H](c2ccc(SC3CCCCC3)c(OC)c2)[C@@H]2C(=O)N(C)C(=O)[C@@H]21	TDP1 cell noCPT inconclusive, DT40 TDP1 CPT inconclusive
CCN1CCN(C(=O)c2cnn(-c3cccc(C)c3)c2C2CCN(C(=O)OC(C)(C)C)CC2)CC1	TDP1 cell noCPT inconclusive, DT40 TDP1 CPT 21µM (no result: ATXN2 expr inh, ATXN viability)
CCn1c(=O)c2cc(C(=O)Nc3cccc(C(F)(F)F)c3)sc2c2ccccc21	TDP1 cell noCPT 9.2µM, DT40 TDP1 CPT 7.3µM
COC(=O)[C@H](CC(C)C)N(Cc1ccccc1)S(=O)(=O)N(Cc1ccccc1)[C@@H](CC(C)C)C(=O)OC	TGFb inhibitor inconclusive, TDP1 cell noCPT 11.6µM, DT40 TDP1 CPT 20.6µM
O=C1C(Cc2ccccc2)Nc2ncnc(N3CCN(c4ccccc4)CC3)c2N1Cc1ccc(Cl)cc1 (centres undefined)	TDP1 cell noCPT 18µM, DT40 TDP1 CPT inconclusive
CN(C(=O)CSc1nc2ccccc2[nH]1)c1ccc(F)cc1	TGFb inhibitor inconclusive
CC(C)(C)OC(=O)N1CCC(c2c(C(=O)N3CCN(c4ccccc4F)CC3)cnn2-c2ccccc2Cl)CC1	TGFb inhibitor inconclusive, TDP1 cell noCPT 16µM, DT40 TDP1 CPT 18µM (no result: ATXN2 expr inh, ATXN viability)
Clc1ccc2c(NNc3ccccc3Cl)ccnc2c1	TDP1 cell noCPT inconclusive, DT40 TDP1 CPT inconclusive
CC(=O)c1cccc(NC(=O)CSc2nnc(C(C)N(C)C)n2Cc2ccccc2)c1 (centres undefined)	TDP1 cell noCPT 23µM, DT40 TDP1 CPT inconclusive
Nc1nc(NCCc2ccc(O)cc2)nc2nc(-c3ccco3)nn12	TDP1 cell noCPT 11.6µM, DT40 TDP1 CPT 14.6µM (no result: TGFb inhibitor, HepG2 tox, ATXN2 expr inh, ATXN viability)
CCn1cc(C(=O)N2CCN(c3ccc(OC)cc3)CC2)c(=O)c2cc(S(=O)(=O)N(C)C3CCCCC3)ccc21	none
O=C(O)C1C2CCC(O2)C1C(=O)Nc1cnn(Cc2ccccc2)c1 (centres undefined)	none
Cc1ccc(OCc2cc(C(=O)NC3CCc4ccccc43)no2)cn1 (centres undefined)	TDP1 cell noCPT 13µM, DT40 TDP1 CPT 18µM
Cc1ccc(-c2nnc(NCc3ccccc3)c3ccccc23)cc1	TDP1 cell noCPT inconclusive, DT40 TDP1 CPT inconclusive
O=C(NC1C2CC3CC(C2)CC1C3)C1CCCCC1 (centres undefined)	none
Cc1cc(C)cc(OCC(O)CN2CCC(CN3C(=O)c4cccc5cccc(c45)C3=O)CC2)c1 (centres undefined)	TGFb inhibitor inconclusive, HepG2 tox 20µM, ATXN2 expr inh 20µM, TDP1 cell noCPT inconclusive, DT40 TDP1 CPT 15µM (no result: ATXN viability)
COc1ccc(N2CCN(c3ccc4nnc(CCC(=O)Nc5ccc(C)cc5)n4n3)CC2)cc1	TDP1 cell noCPT 23µM, DT40 TDP1 CPT inconclusive
NC(=O)c1cc([N+](=O)[O-])ccc1NCc1ccccn1	DT40 TDP1 CPT inconclusive
COC(=O)C1CCN(Cc2ccc3c(c2)CN(C(=O)c2cc4ccccc4n2C)CCO3)CC1	TDP1 cell noCPT inconclusive (no result: TGFb inhibitor, HepG2 tox, ATXN2 expr inh)
CC1(OC(=O)CCc2ccccc2)C(=O)C=C2C=C(c3ccc(C#N)cc3)N(C3CCCCC3)C=C2C1=O (centres undefined)	TDP1 cell noCPT inconclusive, DT40 TDP1 CPT 25.9µM
CCC(=O)NC(=S)Nc1cccc(NC(=O)c2ccccc2)c1	none
Cc1ccc(N2CCn3c2nc2c3c(=O)n(CCCc3ccccc3)c(=O)n2C)cc1	none (no result: ATXN2 expr inh, ATXN viability)
CO/N=C\CC(=O)Nc1ccc(F)cc1	none
C[C@H](CO)N1C[C@H](C)[C@@H](CN(C)C(=O)Nc2ccccc2)Oc2cc(Br)ccc2S1(=O)=O	TDP1 cell noCPT inconclusive
Cc1cc(F)ccc1S(=O)(=O)N1CCCOC1CNC(=O)C(=O)NCCc1ccccc1 (centres undefined)	DT40 TDP1 CPT inconclusive
COc1ccccc1NC(=O)c1ccccc1NS(=O)(=O)c1cccs1	ATXN viability inconclusive
CCOc1ccc(CCNC(=O)CCc2nnc3ccc(N4CCOCC4)nn23)cc1	none
CC(C)CNCC1OCc2ccccc2CO1	none
Cc1ccc(CNC(=O)COc2ccc(C)nc2[N+](=O)[O-])cc1	none
O=C(CN1C(=O)CCSc2ccc(S(=O)(=O)N3CCCC3)cc21)Nc1cccc(Cl)c1	TGFb inhibitor inconclusive, TDP1 cell noCPT inconclusive, DT40 TDP1 CPT 23.1µM (no result: ATXN2 expr inh, ATXN viability)
COCCCNC(=O)C1CCN(C(=O)c2cnn(-c3ccccc3)c2-n2cccc2)CC1	none
Cc1ccc(C(=O)Nc2cccc(-c3nc4cccnc4s3)c2C)cc1	TGFb inhibitor inconclusive, TDP1 cell noCPT inconclusive, DT40 TDP1 CPT inconclusive
CCC1(C)Cc2ccccc2-c2nc3n(c(=O)c21)CCS3 (centres undefined)	TGFb inhibitor inconclusive, TDP1 cell noCPT 8.2µM, DT40 TDP1 CPT inconclusive, ATXN viability inconclusive
Cc1cc(C)cc(NC(=O)c2cc(S(=O)(=O)NCc3ccco3)ccc2F)c1	ATXN2 expr inh inconclusive, TDP1 cell noCPT 11µM, DT40 TDP1 CPT inconclusive
Cc1ccc(Cn2c(SCC(=O)C(C)(C)C)nc3ccsc3c2=O)cc1	TDP1 cell noCPT 15µM, DT40 TDP1 CPT 21µM (no result: ATXN2 expr inh, ATXN viability)
COc1cc(OC)c(N(C)S(=O)(=O)c2cccc(C(=O)OCc3c(C)noc3C)c2)cc1Cl	TDP1 cell noCPT 23µM, DT40 TDP1 CPT inconclusive
O=C(c1ccco1)N1CCCN(Cc2cn[nH]c2-c2ccc(-c3ccccc3)cc2)CC1	TDP1 cell noCPT inconclusive
